{"source": "PubChem BioAssay (EPA / NIEHS)", "note": "“And” between values parts separate entries of the source, which are not always exact repeats. Identical values can stand only once. The source made the active and inactive calls. Rule for the calls: active = hit-call score of the fitted dose curve at least 0.9, where 1 is the maximum; inactive = score below 0.9."}
{"read-out": "Interleukin-1 alpha (IL1a), IL1A (gene 3552)", "experiment": "BSK_LPS_IL1a: BioMAP Diversity Plus: LPS Assay for Interleukin-1 alpha (IL1a) Biomarker Activity (AID 2283080)", "conditions": "primary human HUVEC with PBMC; actives raise or lower the signal", "procedure": "BSK_LPS is a cell-based, multiplexed-readout assay that uses umbilical vein endothelium and peripheral blood mononuclear cells, a human vascular primary cell co-culture, with measurements taken at 24 hours after chemical dosing in a 96-well plate.BSK_LPS_IL1a is an assay component measured in the BSK_LPS assay. It measures IL-a antibody related to regulation of gene expression using ELISA technology.Data from the assay component BSK_LPS_IL1a was analyzed into 1 assay endpoint. This assay endpoint, BSK_LPS_IL1a, was analyzed with bidirectional fitting relative to DMSO as the negative control and baseline of activity. Using a type of binding reporter, gain or loss-of-signal activity can be used to understand changes in the signaling as they relate to the gene IL1A. Furthermore, this assay endpoint can be referred to as a primary readout, because this assay has produced multiple assay endpoints where this one serves a signaling function. To generalize the intended target to other relatable targets, this assay endpoint is annotated to the cytokine intended target family, where the subfamily is interleukins.\nThe levels of cell surface (or secreted, indicated by the prefix \"s\") biomarker endpoints were measured by ELISA. Overt cytotoxicity to cells in confluent adherent cultures (all systems other than the BT system) was assessed by measuring total protein levels using sulforhodamine B (SRB) staining in parallel cultures at the time of biomarker measurements, indicated as SRB endpoints. For proliferation assays for adherent cell types, individual cell types are cultured at sub-confluence and relative cell numbers quantified by SRB staining at time points optimized for each system (48 h: 3C and CASM3C systems; 72 h: BT and HDF3CGF systems; 96 h: SAg system). SRB was performed by staining cells with 0.1% SRB after fixation with 10% TCA and reading wells at 560 nm.Viability and proliferation of PBMC (T cells) was quantified by Alamar Blue reduction for the SAg and BT systems. For PBMC viability (referred to as PBMC Cytotoxicity within the assay endpoint names), cells were plated (75,000/well in a 96-well plate) and then chemical samples added for 1 h before addition of activators, SEB and TSST-1 (20 ng/mL final concentration each). Cells were incubated for 90 h. Then, Alamar Blue (20 uL/well) (Invitrogen, Cat DAL1100) was added for 6 h, and the plates were read with a fluorescence microplate reader at 546/580 nm (excitation/emission). For PBMC proliferation, cells were plated and activated as above but incubated for only 16 h prior to addition of Alamar Blue. Plates were read after 6 h."}
{"molecule": "C=CC(=O)OCC(C)OCC(C)OCC(C)OC(=O)C=C", "note": "(stereo not given)", "AC50": "9.53 µM (active)"}
{"molecule": "CCCCCC1=CCCC1=O", "outcome": "inactive"}
{"molecule": "CCCCCCCCCCCC(C)=O", "outcome": "inactive"}
{"molecule": "CC1(C)CC(O)CC(C)(C)N1[O]", "outcome": "inactive"}
{"molecule": "CCCCC1C(=O)N(c2ccccc2)N(c2ccccc2)C1=O", "outcome": "inactive"}
{"molecule": "C=CC(=O)NC(C)(C)C", "outcome": "inactive"}
{"molecule": "O=C1CCCCCCCCCCCN1", "outcome": "inactive"}
{"molecule": "CC=C(C)C(C)=O", "outcome": "inactive"}
{"molecule": "CC(CCC(=O)O)(c1ccc(O)cc1)c1ccc(O)cc1", "outcome": "inactive"}
{"molecule": "c1ccc(Nc2cccc3ccccc23)cc1", "AC50": "34.1 µM (active) and 34.7 µM (active)"}
{"molecule": "CCCCCCCCC(CO)CCCCCC", "note": "(stereo not given)", "outcome": "inactive"}
{"molecule": "CCN1CN(CC)CN(CC)C1", "outcome": "inactive"}
{"molecule": "CC/C=C\\C/C=C\\C/C=C\\CCCCCCCC(=O)OC", "AC50": "13.9 µM (active)"}
{"molecule": "CCC1(C)C(=O)N(Cl)C(=O)N1Cl", "note": "(stereo not given)", "outcome": "inactive"}
{"molecule": "C1CNCCN1", "outcome": "inactive"}
{"molecule": "c1ccc2sc(SSN3CCOCC3)nc2c1", "outcome": "inactive"}
{"molecule": "CC(C)CCCCCOC(=O)CS", "outcome": "inactive"}
{"molecule": "C=CC(=O)NCOCCCC", "outcome": "inactive"}
{"molecule": "Nc1ccc(C(=O)O)cc1", "outcome": "inactive"}
{"molecule": "Fc1ccc(Br)cc1", "outcome": "inactive"}
{"molecule": "Oc1ccc(/C=C/c2cc(O)cc(O)c2)cc1", "outcome": "inactive"}
{"molecule": "CC/C=C\\CCOC(=O)c1ccccc1O", "AC50": "29.6 µM (active)"}
{"molecule": "C=CC(=O)OCCCCCCCC(C)C", "outcome": "inactive"}
{"molecule": "CCOC(=O)/C=C\\C(=O)OCC", "outcome": "inactive"}
{"molecule": "CCCCCCCO", "outcome": "inactive"}
{"molecule": "O=C(Cl)c1c(Cl)c(Cl)c(C(=O)Cl)c(Cl)c1Cl", "outcome": "inactive"}
{"molecule": "CC(c1cc(C(C)(C)C)cc(C(C)(C)C)c1O)c1cc(C(C)(C)C)cc(C(C)(C)C)c1O", "outcome": "inactive"}
{"molecule": "Cc1ccc([N+](=O)[O-])cc1N", "outcome": "inactive"}
{"molecule": "CCOC(=O)C1=NOC(c2ccccc2)(c2ccccc2)C1", "outcome": "inactive"}
{"molecule": "COc1ccc(C(=O)c2ccccc2)c(O)c1", "outcome": "inactive"}
{"molecule": "Cc1c(O)cccc1O", "outcome": "inactive"}
{"molecule": "c1ccc2c(c1)[nH]c1ccccc12", "outcome": "inactive"}
{"molecule": "CCOC(=O)C1=NN(c2ccc(Cl)cc2Cl)C(C)(C(=O)OCC)C1", "note": "(stereo not given)", "outcome": "inactive"}
{"molecule": "O=C(O)C(F)(F)C(F)(F)C(F)(F)C(F)(F)C(=O)O", "outcome": "inactive"}
{"molecule": "O=C(Oc1ccccc1)c1ccccc1C(=O)Oc1ccccc1", "outcome": "inactive"}
{"molecule": "C[N+](C)(C)CCCNS(=O)(=O)C(F)(F)C(F)(F)C(F)(F)C(F)(F)C(F)(F)C(F)(F)C(F)(F)C(F)(F)F", "AC50": "13.2 µM (active) and 30 µM (active)"}
{"molecule": "CCNc1nc(NC(C)(C)C)nc(OC)n1", "outcome": "inactive"}
{"molecule": "CCCC(C)C(=O)OCC", "note": "(stereo not given)", "outcome": "inactive"}
{"molecule": "Clc1cc(Cl)c(Cl)c(Cl)c1Cl", "AC50": "16.2 µM (active)"}
{"molecule": "COc1ccc(C(=O)/C(Br)=C\\C(=O)O)cc1", "AC50": "20 µM (active) and 17 µM (active)"}
